This note sets out measurements from PubChem BioAssay.

Each structure is given as a SMILES string. The list shows a part of the results. Unmarked numbers belong to inactive results. Active and inactive are the calls of the source.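 How the source made its calls, unless noted: active means fluorescence ratio falls more than 5 SD below the full-stimulation control mean, in both duplicate runs; inactive means the rest.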

A short description of assay [1]: nonspecific voltage dye response without TRPC6 – cell-based, parental HEK293, counter-screen for TRPC6 modulator project, confirmation (AID 488924;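 active means membrane potential signal moves up or down beyond 5 SD from buffer-only wells, on both duplicate plates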). The note with it: parental HEK293, membrane potential dye fluorescence; at 10 µM. On the technique in general: The purpose of a counterscreen is to sort out artefacts and off-target activity.
The nature of assay [2]: membrane potential response modulators in host HEK293 cells – cell-based, second counter-screen, parental HEK293, membrane potential dye, counter-screen for TRPC6 modulator project, confirmation (AID 488926;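 active means membrane potential signal drops by more than 5 SD from the mean control signal, in both duplicate plates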;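 on inhibition: plate controls were acetylcholine ECmax control wells for no effect and buffer only wells for full effect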). The conditions noted are these: parental HEK293, membrane potential dye fluorescence, at 10 µM, after compound, maximal acetylcholine stimulation; stronger effect = higher value.

Assay [3] deals with Transient receptor potential cation channel subfamily C member 4 (mouse). Kind of assay: off-target membrane potential effects via mouse TRPC4 – cell-based, HEK293 TRPC4/mu-opioid, membrane potential dye, selectivity assay for TRPC6 modulator project, confirmation (AID 488927;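 active means membrane potential signal moved up or down beyond 5 SD of buffer control wells, in both duplicate plates, actives on both sides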;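 on percent change from control (negative = decrease, positive = increase): plate controls were assay buffer wells for no effect and DAMGO maximal-effect wells for full effect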). The conditions noted are these: membrane potential fluorescence, at 10 µM.
Assay [4] relates to TRPC4 (transient receptor potential cation channel C4), mouse. In words: DAMGO-evoked mouse TRPC4 response blockade – cell-based, second screen, HEK293 TRPC4/mu-opioid, membrane potential dye, selectivity assay for TRPC6 modulator project, confirmation (AID 488928;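 active means drop in membrane potential signal beyond 5 SD of the control wells in both duplicate plates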;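 further: TRPC4 counter screen for TRPC6 hits run under conditions tuned for TRPC6 not TRPC4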). The conditions noted are these: membrane potential dye fluorescence, at 10 µM, stimulated with maximal-effect DAMGO; stronger effect = higher value.

For assay [5], the target named is Short transient receptor potential channel 6 (Mus musculus) (UniProt Q61143). Kind of assay: blockers of TRPC6 cation channel activity – HEK293 cells, membrane potential dye, duplicate, confirmation (AID 488960).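 On inhibition: integrated fluorescence ratio of peak minus minimum over baseline after agonist.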 The conditions noted are these: ACh-evoked depolarization, at 10 µM; stronger effect = higher value.
The target is the same in assay [6]. In words: mouse TRPC6 channel activators, confirmation, HEK293 cells, membrane potential dye, duplicate (AID 488961;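 active means ratio signal rise beyond 5 SD above unstimulated control wells' mean, seen in both duplicate runs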;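 on activation: plate controls were buffer EC0 wells for no effect and acetylcholine ECmax response for full effect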). The conditions noted are these: HEK293-TRPC6 membrane potential dye fluorescence, FDSS, at 10 µM; stronger effect = higher value.

Sequence of Short transient receptor potential channel 6 (Mus musculus) (Q61143 whole entry, looked up): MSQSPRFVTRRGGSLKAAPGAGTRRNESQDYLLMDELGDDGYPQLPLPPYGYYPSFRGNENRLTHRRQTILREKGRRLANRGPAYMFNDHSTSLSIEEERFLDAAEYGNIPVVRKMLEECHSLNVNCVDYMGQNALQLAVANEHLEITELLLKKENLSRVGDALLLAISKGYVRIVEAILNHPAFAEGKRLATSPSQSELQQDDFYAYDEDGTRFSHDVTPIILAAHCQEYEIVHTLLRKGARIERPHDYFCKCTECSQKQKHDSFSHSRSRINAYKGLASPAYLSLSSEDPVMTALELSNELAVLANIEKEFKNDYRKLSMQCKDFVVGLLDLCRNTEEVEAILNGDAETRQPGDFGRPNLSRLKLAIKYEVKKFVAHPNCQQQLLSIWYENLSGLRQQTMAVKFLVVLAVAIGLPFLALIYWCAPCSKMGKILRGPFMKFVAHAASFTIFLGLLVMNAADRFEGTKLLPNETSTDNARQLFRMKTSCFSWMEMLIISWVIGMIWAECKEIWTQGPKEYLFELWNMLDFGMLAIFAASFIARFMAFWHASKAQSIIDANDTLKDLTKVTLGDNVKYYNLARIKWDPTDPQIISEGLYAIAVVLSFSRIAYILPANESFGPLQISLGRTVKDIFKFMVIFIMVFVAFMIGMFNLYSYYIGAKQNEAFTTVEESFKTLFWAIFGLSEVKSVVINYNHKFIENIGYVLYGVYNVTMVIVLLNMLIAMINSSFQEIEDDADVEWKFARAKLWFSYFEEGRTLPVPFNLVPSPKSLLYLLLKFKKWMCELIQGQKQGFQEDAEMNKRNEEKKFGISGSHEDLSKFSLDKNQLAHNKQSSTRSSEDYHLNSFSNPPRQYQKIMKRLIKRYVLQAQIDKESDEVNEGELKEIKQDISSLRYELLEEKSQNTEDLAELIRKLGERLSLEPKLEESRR

In the case of `CC(C)(C)n1nnnc1C(c1ccc2ncccc2c1)N1CCSCC1` (centres undefined), the outcome in assay [1] and in assay [2] was inactive. Further, in assay [3], the percent change from control (negative = decrease, positive = increase) was 19% (active). The figures for the inhibition in assay [4] and in assay [5] were 33% (active) and 84% (active), respectively. The activation in assay [6] is 140% (active).
Turning to `CC(C)C(c1nnnn1CCc1ccccc1)N1CCN(C(=O)c2ccco2)CC1` (centres undefined), the membrane potential signal change in assay [1] was 153% (active). In addition, the inhibition in assay [2] was 85.5% (active); in assay [5], 70% (active). In assay [3], the percent change from control (negative = decrease, positive = increase) is 27.5% (active). Besides, the call in assay [4] was inactive.
The corresponding values for `O=C(c1ccc(-n2cnnn2)cc1)N1CCN(C(c2ccccc2)c2ccccc2)CC1` are 251% (active), 71% (active), 44.5% (active), 18.5% (active) and “inactive”.
Consider `COc1ccc(-c2nnc(NC(=O)CS(=O)(=O)c3ccc(Cl)cc3)o2)c(OC)c1`, for which, in assay [1], the membrane potential signal change was 86% (active). For the same compound, the outcome in assay [2], in assay [3], in assay [4] and in assay [5] was inactive. The activation in assay [6] was 46.5% (active).
For the compound `CCCCCCn1cc(C(=O)O)c(=O)c2cc(F)c(N3CCCCC3)cc21`, the result in assay [1], in assay [2], in assay [4] and in assay [5] was inactive. The percent change from control (negative = decrease, positive = increase) in assay [3] is 11% (active). Moreover, the activation in assay [6] was 39.5% (active).
With `Cc1nc(C(=O)NCc2ccccc2)sc1C1(C)CC(c2cccnc2)=NO1` (centres undefined), the result in assay [1], in assay [3] and in assay [4] was inactive. For the same compound, the inhibition in assay [2] is 97.5% (active); in assay [5], 114% (active).
On to `CCOC(=O)c1sc2nc(CSCC(=O)OCc3ccc(C(=O)OC)o3)[nH]c(=O)c2c1C`, for which the membrane potential signal change in assay [1] was 148% (active). Further, the result in assay [2], in assay [3] and in assay [4] was inactive. For the same compound, the inhibition in assay [5] is 90% (active). The activation in assay [6] is 134% (active).
With `CC(C)(C)Nc1nc(-c2ccccn2)nc2ccccc12`, the membrane potential signal change in assay [1] was -424% (active). Moreover, the inhibition was 77% (active) in assay [2], 74% (active) in assay [4] and 56.5% (active) in assay [5]. For the same compound, in assay [3], the percent change from control (negative = decrease, positive = increase) was -58% (active). Besides, the compound was classed as inactive in assay [6].
On to `N=c1n(CCc2ccccc2)c2ccccc2n1Cc1ccccc1F`, for which the membrane potential signal change in assay [1] is 129% (active). Also, the outcome in assay [2] was inactive. Besides, the percent change from control (negative = decrease, positive = increase) in assay [3] is 20.5% (active). The inhibition was 90.5% (active) in assay [4] and 66.5% (active) in assay [5].
For the compound `COc1ccc(Cl)cc1NC(=O)CCS(=O)(=O)c1cc2c(cc1C)NC(=O)CO2`, the outcome in assay [1], in assay [2], in assay [4], in assay [5] and in assay [6] was inactive. In assay [3], the percent change from control (negative = decrease, positive = increase) was -9.5% (active).
For the compound `OCCC1CN(Cc2ccc3nsnc3c2)CCN1C1CCCCC1` (centres undefined), the membrane potential signal change in assay [1] was 109% (active). Moreover, the outcome in assay [2] and in assay [5] was inactive. The percent change from control (negative = decrease, positive = increase) in assay [3] is 18% (active). The inhibition in assay [4] is 37% (active).
Regarding `CCOC(=O)C1=NN(c2ccc(Cl)cc2)/C(=C/C2=NCCc3cc(OC)c(OC)cc32)S1`, the result in assay [1], in assay [2], in assay [4], in assay [5] and in assay [6] was inactive. The percent change from control (negative = decrease, positive = increase) in assay [3] is -15.5% (active).
As to `Nc1c(C(=O)c2cccs2)sc2nsc(SCCN3CCCCC3)c12`, the membrane potential signal change in assay [1] is 238% (active). Besides, the outcome in assay [2], in assay [4], in assay [5] and in assay [6] was inactive. Further, in assay [3], the percent change from control (negative = decrease, positive = increase) was 174% (active).
Take `COC(=O)c1ccccc1NC(=O)C1CCN(S(=O)(=O)c2cc(OC)ccc2OC)CC1`: the result in assay [1], in assay [2], in assay [4] and in assay [5] was inactive. Moreover, the percent change from control (negative = decrease, positive = increase) in assay [3] was 13% (active).
Take `CN1CCN(C(=O)N2c3ccccc3CCc3ccccc32)CC1`: the result in assay [1], in assay [2], in assay [4] and in assay [5] was inactive. In addition, the percent change from control (negative = decrease, positive = increase) in assay [3] is 14.5% (active).
For `Cc1nc(N=C(N)N)nc2c(C)cccc12`, the membrane potential signal change in assay [1] is -235% (active). The inhibition in assay [2] was 76.5% (active); in assay [4], 60% (active); in assay [5] it was 67.5% (active). Further, the percent change from control (negative = decrease, positive = increase) in assay [3] was -42.5% (active). The compound was called inactive in assay [6].
In the case of `c1ccc(C2CNCc3c2ccc2ccccc32)cc1` (centres undefined), the result in assay [1], in assay [2], in assay [3] and in assay [6] was inactive. Moreover, the figures for the inhibition in assay [4] and in assay [5] were 81.5% (active) and 58% (active), respectively.
For the compound `Clc1ccc(-n2nnnc2-c2cnc(-c3ccccn3)nc2-c2cccs2)cc1`, the membrane potential signal change in assay [1] is 133% (active). The result in assay [2], in assay [4] and in assay [5] was inactive. For the same compound, in assay [3], the percent change from control (negative = decrease, positive = increase) is 19.5% (active).
For the compound `CCCN(CCc1ccccc1)C1CCc2c(O)cccc2C1` (centres undefined), the membrane potential signal change in assay [1] was 202% (active). For the same compound, the outcome in assay [2] and in assay [5] was inactive. Also, the percent change from control (negative = decrease, positive = increase) in assay [3] was 45.5% (active). In addition, the inhibition in assay [4] is 68.5% (active). Also, the activation in assay [6] was 88.5% (active).
For `Cc1cccc(NC(=S)NCCN(C2CCCCC2)C2CCCC2)c1`, in assay [1], the membrane potential signal change was 129% (active). Besides, in assay [2], the result was inactive. The percent change from control (negative = decrease, positive = increase) in assay [3] was 24.5% (active). The figures for the inhibition in assay [4] and in assay [5] were 68.5% (active) and 44.5% (active), respectively.
In the case of `Cn1c(/C(C#N)=C2/CCCCCN2)nc2ccccc21`, the outcome in assay [1], in assay [2], in assay [3], in assay [4], in assay [5] and in assay [6] was inactive.
On to `COC(=O)c1c(NC(=O)c2ccc(S(=O)(=O)N3CCOCC3)cc2)sc2c1CCN(C(C)C)C2`, for which the membrane potential signal change in assay [1] is -96% (active). The result in assay [2], in assay [5] and in assay [6] was inactive. Besides, the percent change from control (negative = decrease, positive = increase) in assay [3] was -33% (active). Besides, the inhibition in assay [4] is 37.5% (active).
In the case of `CN1CCN(c2ccc([N+](=O)[O-])c(Sc3nc4ccccc4[nH]3)c2)CC1`, in assay [1], the membrane potential signal change is -66.5% (active). The outcome in assay [2] and in assay [6] was inactive. For the same compound, in assay [3], the percent change from control (negative = decrease, positive = increase) is -14.5% (active). In addition, the inhibition in assay [4] is 58.5% (active); in assay [5], 52.5% (active).
As for `CC(=O)Nc1ccc(NC(=O)CN2CCCC(C)C2)c(Cl)c1` (centres undefined), the result in assay [1], in assay [2], in assay [3] and in assay [4] was inactive. Moreover, the inhibition in assay [5] was 66% (active).
On to `O=C(C[n+]1ccc2c(c1)nnn2-c1ccccc1)c1ccc(Cl)cc1`, for which the membrane potential signal change in assay [1] was -110% (active). The result in assay [2] and in assay [6] was inactive. The percent change from control (negative = decrease, positive = increase) in assay [3] is -37.5% (active). The inhibition in assay [4] is 62% (active); in assay [5], 56% (active).
For `CCCc1cc(=O)oc2c(C)c(O)c(CN3CCCCC3)cc12`, the result in assay [1], in assay [2], in assay [3], in assay [4] and in assay [6] was inactive. Besides, in assay [5], the inhibition was 54.5% (active).
In the case of `CC(C)c1ccc(NC(=O)Cn2ncc3ccccc32)cc1`, the outcome in assay [1], in assay [2], in assay [3], in assay [4], in assay [5] and in assay [6] was inactive.
As to `O=C(CN1CCCCCC1)NCCN1C(=O)S/C(=C\c2ccccc2Cl)C1=O`, the result in assay [1], in assay [2], in assay [3], in assay [5] and in assay [6] was inactive. In addition, the inhibition in assay [4] is 36% (active).
As to `COc1cc2c(cc1OC)C(/C=C/c1ccco1)=NCC2`, the membrane potential signal change in assay [1] was -362% (active). The inhibition in assay [2] was 83% (active); in assay [4] it was 62% (active); in assay [5] it was 72.5% (active). Besides, the percent change from control (negative = decrease, positive = increase) in assay [3] was -64% (active). For the same compound, the compound was called inactive in assay [6].

In general, inhibition refers to the relative decrease from the control value, in per cent.
